Screens: PubChem BioAssay, Broad Institute
Sampled rows, rich in hits. Any-hit rate of the full collection: about 1.8%.
RAD52 anneal inh: RAD52 (human) annealing inhibition; P43351; recombinant RAD52 DNA annealing, FRET fluorescence; inhibition, % at 18.7 µM; 360,000 compounds, 0.46% hits; AID 651710;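 active = every replicate showing at least 50% inhibition; inconclusive = mean inhibition at least 50% but not in every replicate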
Target sequence (P43351 whole entry, looked up): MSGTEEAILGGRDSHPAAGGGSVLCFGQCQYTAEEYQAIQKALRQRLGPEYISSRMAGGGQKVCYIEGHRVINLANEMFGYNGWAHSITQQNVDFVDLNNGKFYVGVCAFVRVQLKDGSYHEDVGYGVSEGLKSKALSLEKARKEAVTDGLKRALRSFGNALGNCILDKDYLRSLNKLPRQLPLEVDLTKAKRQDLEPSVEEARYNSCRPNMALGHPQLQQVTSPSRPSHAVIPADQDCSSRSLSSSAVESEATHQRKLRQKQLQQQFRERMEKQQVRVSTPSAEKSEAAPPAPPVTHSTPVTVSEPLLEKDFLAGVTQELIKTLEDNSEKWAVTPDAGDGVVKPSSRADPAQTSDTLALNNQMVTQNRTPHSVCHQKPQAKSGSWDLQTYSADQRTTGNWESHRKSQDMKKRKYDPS
LGR2 inh: blocks bursicon-induced cAMP signaling via Drosophila LGR2 | HEK293 LGR2, CRE-luciferase, bursicon-stimulated, 4 h | inhibition, % at 9.99 µM | 380,000 compounds, 0.35% hits | AID 720647;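 active = drop in luminescence signal, shown as inhibition above about 50% in the replicate tests, limit read from the data, passing the limit was not always enough; inconclusive = probably only some replicates passing the limit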;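 note: agonist challenge used bursicon conditioned medium at about half maximal strength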
F508del corr: CFTR F508del correction in bronchial cells; AID 720511; CFBE cells, YFP halide quenching; stimulated with forskolin plus potentiator P3; % fluorescence drop versus neutral controls; 350,000 compounds, 0.36% hits; activity (quench increase), % at 7.58 µM;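 active = mean added fluorescence quench of at least 8% versus neutral control, with both replicates also reaching 8%; inconclusive = only one of the mean or replicate conditions met; inactive = mean below 8% and not both replicates reaching 8%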;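 note: cells transiently co-express mutant CFTR-F508del with the halide-sensitive YFP; corrector assay measuring rescue of mutant channel to the surface after 24 h compound exposure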
EWS-Fli block: blocks EWS/Fli oncoprotein-driven transcription; AID 651661; inhibition, % at 12.6 µM; A673 NR0B1-luciferase reporter, viability-normalised; 350,000 compounds, 0.67% hits;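 active = mean inhibition of at least 50% after viability correction, with every replicate also passing that limit; inconclusive = mean reaches 50% but only one of two replicates passes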;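 note: firefly luciferase signal divided by Alamar Blue viability fluorescence both relative to DMSO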
RAD54 branch: blocks human RAD54 Holliday junction branch migration. Q92698. 360,000 compounds, 0.14% hits. inhibition, % at 10.4 µM. AID 602329. FAM/BHQ fluorescence;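 active = mean normalized replicate activity at least 40 and at least half of replicates scoring 40 or more; inconclusive = only one of the two criteria met; inactive = mean below 40 and under half of replicates reaching 40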;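 note: inhibitors cause a drop in the FAM fluorescence signal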
INS-1E GSIS act: GLuc luminescence reporter in INS-1E cells, primary screen for activators of glucose-dependent secretion of insulin | INS-1E GLuc reporter insulin secretion, 2-3 h | activation, % at 16.6 µM | 370,000 compounds, 0.61% hits;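 active = lowest replicate activation of at least 40%, so every replicate reaches that level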
Hits are given with their value; n = inactive; u = inconclusive; x = no result given; ! = repeats disagree.

SMILES	RAD52 anneal inh	LGR2 inh	F508del corr	EWS-Fli block	RAD54 branch	INS-1E GSIS act
Cc1sc2ncnc(SC(C)C(=O)N3c4ccccc4Sc4ccccc43)c2c1C (centres undefined)	n	n	x	90	x	n
CC(C)(C)OC(=O)N1CCC2CCN(S(=O)(=O)c3ccccc3)CC21 (centres undefined)	n	n	n	n	x	x
C[C@@]12C(=O)Nc3ccccc3C(=O)N1[C@H]1c3cc(Br)ccc3OC[C@@H]1[C@@H]2c1ccccc1	n	n	n	55.6	n	n
O=C(CCN1C(=O)c2ccccc2S1(=O)=O)Nc1ccc(F)cc1F	n	n	n	n	n	n
CN(C)CCCN(C(=O)COc1ccccc1)c1nc2cc3c(cc2s1)OCO3	n	n	n	x	n	n
Cc1cccc(NC(=O)c2onc3c2CCCC3)c1C	x	x	x	x	n	x
O=C1CN(C(=O)Cn2ncc(Cl)c(Cl)c2=O)c2ccccc2N1	n	105	n	n	x	n
COc1cc(/C=N/NC(=O)CNC(=O)c2cccs2)ccc1O	n	x	x	n	n	45.9
C[C@H](CO)N1C[C@H](C)[C@H](CN(C)C(=O)Nc2ccc(F)cc2)OCCCC[C@H](C)Oc2ccc(NC(=O)NC3CCCCC3)cc2C1=O	n	72	n	n	n	n
O=C1CN(C(=O)COc2ccc(Cl)c(Cl)c2)c2ccccc2N1	n	n	n	n	x	n
CC(C)NC(=O)N(C)C[C@@H]1Oc2ncc(C#CCc3ccccc3)cc2C(=O)N([C@@H](C)CO)C[C@H]1C	n	n	n	n	n	n
N=c1sccn1CC(=O)Nc1ccc(S(N)(=O)=O)cc1	n	n	10.8	n	n	n
O=C(COC(=O)/C=C/c1ccccc1Cl)NC(=O)NCc1ccccc1	n	n	8.9	n	n	n
CN(C)CCCNC(=O)C[C@@H]1CC[C@H]2[C@@H](COC[C@H](O)CN2CC2CCCCC2)O1	65	n	n	n	x	n
COc1ccc(CCNC(=O)CCCn2c(=S)[nH]c3cc4c(cc3c2=O)OCO4)cc1OC	n	n	n	n	n	n
C[C@H]1CN([C@@H](C)CO)S(=O)(=O)c2ccc(C3=CCCCC3)cc2O[C@H]1CN(C)Cc1ccccn1	n	n	n	n	n	n
CC(=O)c1ccc(NC(=O)c2cnn3ccccc23)cc1	n	u	n	69.2	n	n
CC(=O)Oc1ccc(OC(C)=O)c(SCCCCCCl)c1	n	n	n	54	x	n
COc1ccc(CCNC(=O)CCCc2ccccc2)cc1OC	n	n	n	n	n	55
COc1ccc(C(NC(=O)c2c(F)c(F)c(F)c(F)c2F)c2ccccc2)cc1 (centres undefined)	n	67	x	62	n	n
Clc1nc(Cl)c2ncn(-c3ccccc3)c2n1	n	n	n	n	n	n
COc1ccc(C=NNC(=O)CCCC(=O)NN=Cc2ccc(OC)c(O)c2)cc1O	n	n	15.1	n	n	n
Cc1ccc2c(c1)C=CC(C#N)N2C(=O)Oc1ccccc1 (centres undefined)	n	n	n	n	x	n
CCCCCCCCCC(=O)OCC(O)CO (centres undefined)	n	x	8.2	n	n	x
C[C@H](CO)N1C[C@H](C)[C@@H](CN(C)Cc2ccccc2)Oc2ncc(-c3cccnc3)cc2C1=O	x	n	n	n	x	n
SMILES	RAD52 anneal inh	LGR2 inh	F508del corr	EWS-Fli block	RAD54 branch	INS-1E GSIS act
COc1ccc(CCNC(=O)COC(=O)c2cncc(Br)c2)cc1OC	n	n	n	n	n	56
COCCn1c(SCc2ccccc2)nc2c1c(=O)[nH]c(=O)n2C	n	n	n	n	n	n
O=C(CCN1CCCCC1)c1ccccc1	n	n	n	n	n	n
O=S(=O)(c1ccccc1F)N1C[C@@H]2N[C@H](C1)C2c1ccc(/C=C/c2ccccc2)cc1 (some centres undefined)	74!	n	n	n	x	171!
COc1ccc(C)c(-n2c(N)cc(=O)n(Cc3ccccc3)c2=O)c1	n	n	n	n	x	n
COc1ccc(CN(C)C(=O)COC(=O)c2ccc3c(c2)OCO3)cc1OC	x	n	x	x	x	64
CC(=O)OCCCNc1cc(Sc2ccc(C)cc2)c2nonc2c1[N+](=O)[O-]	x	51.2	x	x	x	n
Cc1ccc(N2CN(Cc3cccnc3)CNC2=S)cc1	x	n	x	x	n	n
COC(=O)C1=CN(c2ccc(OC)cc2OC)C(N)=C(C#N)C1c1ccccc1F (centres undefined)	n	n	9.8	53	x	n
O=C(COc1ccccc1)Nc1sc2c(c1C(=O)NCc1cccnc1)CCCC2	x	n	x	x	x	92
CC1(C)CC(NC(=O)c2ccccc2)CC(C)(C)N1	n	n	n	n	n	n
CCCN1CCN(CCCNC(=O)c2cc3c(s2)-c2ccccc2OC3)CC1	n	n	n	x	n	n
O=C(NC1(Cc2ccccc2)CCN(Cc2ccc(-c3ccccc3)cc2)C1=O)c1ccccc1 (centres undefined)	n	56	n	n	n	x
C[C@H]1CN([C@@H](C)CO)C(=O)Cc2cc(NC(=O)Nc3cccc4ccccc34)ccc2O[C@H]1CN(C)Cc1ccc2c(c1)OCO2	n	n	n	n	n	n
CCCC(=O)NC1=C(Cl)C(=O)c2ccccc2C1=O	n	n	45	n	x	x
C#CCOCCOCCOCCNc1nc(N2CCN(C(=O)CCCCCCCCCCNC(=O)[C@@H](CCC(=O)O)n3cc(CCCCCN)nn3)CC2)nc(N2CCN(C(=O)CCCCCCCCCCNC(=O)[C@H](CO)n3cc(CCCCCN)nn3)CC2)n1	x	x	x	x	n	x
COc1cc(/C=N/Nc2cc(C)nc(NS(=O)(=O)c3ccc(C)cc3)n2)ccc1O	n	n	n	n	x	45.7
Cc1cccc(C(=O)Nc2nnc(-c3ccc(C(C)(C)C)cc3)s2)c1	x	x	x	x	n	x
C#CCOCCOCCOCCNc1nc(N2CCN(C(=O)CCCCCCCCCCNC(=O)Cn3cc(CCCCCN)nn3)CC2)nc(N2CCN(C(=O)CCCCCCCCCCNC(=O)Cn3cc(C[C@@H](C)O)nn3)CC2)n1	52	n	x	x	n	n
